# Source: PubChem BioAssay (several laboratories)
# MazF activator = MazEF (E. coli) toxin RNase activation | P0AE70 | FAM/BHQ RNA-DNA oligo cleavage fluorescence, 5 h | activation, % at 20 µM | 0.32% of 350,000 active; in the data active = activation above about 50%
# Anthrax LF inh2 = blocks Bacillus anthracis lethal factor protease. multiplex microsphere protease cleavage assay, LF. inhibition, % at 10 µM. 0.12% of 360,000 active; note: plate controls were buffer without enzyme for full effect and enzyme alone for no effect
# Target sequence (P15917 whole entry, looked up): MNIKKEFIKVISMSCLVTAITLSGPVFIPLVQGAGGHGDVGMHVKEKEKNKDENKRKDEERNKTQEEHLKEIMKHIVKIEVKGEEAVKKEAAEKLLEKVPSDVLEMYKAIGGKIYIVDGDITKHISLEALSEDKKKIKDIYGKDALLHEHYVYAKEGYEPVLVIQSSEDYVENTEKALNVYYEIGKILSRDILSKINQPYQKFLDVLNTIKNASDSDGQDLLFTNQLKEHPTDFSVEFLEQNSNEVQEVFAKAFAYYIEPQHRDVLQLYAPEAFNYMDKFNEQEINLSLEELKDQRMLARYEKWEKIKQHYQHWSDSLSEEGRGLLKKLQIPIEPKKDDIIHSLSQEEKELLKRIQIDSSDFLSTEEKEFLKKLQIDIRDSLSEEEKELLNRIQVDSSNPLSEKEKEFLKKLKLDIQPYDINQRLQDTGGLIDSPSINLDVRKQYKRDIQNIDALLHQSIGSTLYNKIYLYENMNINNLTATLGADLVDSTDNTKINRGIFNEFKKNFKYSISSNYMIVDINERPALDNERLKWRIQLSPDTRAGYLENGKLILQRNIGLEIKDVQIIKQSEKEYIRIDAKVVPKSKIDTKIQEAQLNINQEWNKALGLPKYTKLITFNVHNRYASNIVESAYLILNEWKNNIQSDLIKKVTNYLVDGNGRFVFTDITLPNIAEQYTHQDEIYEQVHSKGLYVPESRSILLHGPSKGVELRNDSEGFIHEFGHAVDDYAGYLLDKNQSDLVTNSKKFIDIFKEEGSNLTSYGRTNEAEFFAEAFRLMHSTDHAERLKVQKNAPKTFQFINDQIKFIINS
# Bead autofluor = counter-screen for toxin protease inhibitors: compound fluorescence. fluorescence intensity (test concentration not listed). 3.1% of 360,000 active. compound autofluorescence counterscreen, microsphere flow cytometry; active compounds read high; in the data active = fluorescence intensity above about 16000; inconclusive = no clear call, values can overlap the other calls
# BoNT-F LC inh = BoNT F light chain protease inhibition; Multiplex microsphere protease cleavage assay, flow cytometry; inhibition, % at 10 µM; 0.22% of 360,000 active; in the data active = inhibition above about 35%, passing the limit was not always enough; inconclusive = no clear call, values can overlap the other calls; note: plate controls were buffer without enzyme for full effect and enzyme alone for no effect
# BoNT-A LC inh2 = inhibitors of Botulinum neurotoxin A light chain protease; 0.17% of 360,000 active; inhibition, % at 10 µM; AID 588499; multiplex microsphere protease substrate cleavage, flow cytometry; note: plate controls were buffer without enzyme for full effect and enzyme alone for no effect
# BoNTA LC inh 1 = BoNT/A light chain protease inhibition. 3% of 720 active. multiplex microsphere protease assay, flow cytometry. AID 602139. inhibition, % at 10 µM. shares compounds with BoNT-F LC inh; in the data active = inhibition above about 32%
# BoNT-F LC CP1 = inhibitors of Botulinum neurotoxin F light chain protease. multiplex microsphere protease cleavage assay, flow cytometry. AID 602140. inhibition, % at 10 µM. shares compounds with BoNT-F LC inh. 720 tested, under 10 active; call rule not given here
# LF protease CP1 = Bacillus anthracis lethal factor protease inhibition | shares compounds with BoNT-F LC inh | multiplex microsphere protease cleavage assay, LF | inhibition, % at 10 µM | 720 tested, under 10 active | AID 602142; call rule not given here
# * hit, by the source's call; ? = inconclusive; nt = no result given. An excerpt weighted towards active compounds, which were near 3.7% of everything screened. Cut-off read from the data, not from the text of the source, unless noted: active = inhibition above about 30%; inconclusive = no clear call, values can overlap the other calls; inactive = below that.
SMILES,MazF activator,Anthrax LF inh2,Bead autofluor,BoNT-F LC inh,BoNT-A LC inh2,BoNTA LC inh 1,BoNT-F LC CP1,LF protease CP1
COc1ccc(-c2cnc3n2CCCCC3)cc1,3,9,3877,42*,5,-1,-1,1
COc1ccc(C(=O)NCCn2ccc3ccccc32)c(OC)c1,3,14,10678,-1,9,0,0,6
O=C1CN(C(=O)C2CC2)c2ccccc2N1,-4,0,4674,37*,1,0,-1,-1
O=C(Nc1ccc2nc(-c3cccs3)c(-c3cccs3)nc2c1)NC1CC1,10,54*,6638,36*,83*,50*,-1,31*
COC(=O)CSc1nc(N)c2c3c(sc2n1)C(c1ccccc1)SC(c1ccccc1)C3 (stereo not drawn),-11,7,2397,1,30*,2,2,-3
COCCN(Cc1nc2ccccc2c(=O)[nH]1)C(=O)COc1ccccc1-c1ccccc1,-5,-3,5563,4,4,nt,nt,nt
CN1CCN(C(=O)c2ccc(COc3cc(Cl)ccc3Cl)o2)CC1,-15,-4,3270,5,-1,nt,nt,nt
COc1cc(OC)c(CN2CCc3c([nH]c4ccccc34)C2)cc1Br,19,-10,26222*,?,51*,-1,-6,-6
Cc1cc(OCC(=O)OC(C)(C)C)c2c3c(c(=O)oc2c1)CCC3,-4,11,6977,3,0,nt,nt,nt
COc1ccc2nc(C)cc(Nc3ccc(C(=O)O)cc3)c2c1,9,-3,3557,39*,-2,-1,-3,2
Cn1c2ccccc2c(=O)c2c(=O)n(-c3ccccc3)c(-c3ccc(C(C)(C)C)cc3)nc21,-9,36*,4082,?,4,-2,0,2
CCCC(=O)N1CCC1(C)C(=O)NS(=O)(=O)c1ccc(C(C)(C)C)cc1 (stereo not drawn),nt,-1,3763,-4,0,nt,nt,nt
Cc1ccccc1-c1cnc(C(O)c2ccc(F)cc2C)[nH]1 (stereo not drawn),nt,-5,3927,-6,-1,nt,nt,nt
CCS(=O)(=O)N1CCC(C(=O)Oc2ccccc2)CC1,3,-2,4002,39*,1,0,-3,1
Cc1oc(C)c(S(=O)(=O)NCc2cccs2)c1C(=O)O,3,38*,4495,?,?,0,-3,2
CCOc1ccccc1OCC(=O)Nc1nnc(COC)s1,0,?,?,53*,?,0,-6,-3
COc1ccc(C(=O)N2CCN(Cc3ccc(OC)c(OC)c3)CC2)cc1,9,17,3398,44*,4,0,3,-1
CN(C)S(=O)(=O)c1cc(C(=O)NCCCn2ccc3ccccc32)ccc1Cl,0,12,4171,-27,6,0,-3,2
Cc1ccc(C(=O)Nc2ccc(S(=O)(=O)N3CCc4ccccc4C3)cc2)o1,-3,-3,8089,36*,4,1,-2,-1
CCC1=Nc2ccccc2-c2nnc(SC)nc2O1,15,-8,4512,34,2,0,-4,-7
CN(CC(=O)Nc1ccc(Cl)cc1)C(=O)CNC(=O)Cc1cccc2ccccc12,2,2,4489,-8,0,nt,nt,nt
COc1ccc(S(=O)(=O)Nc2cc3c4c(c2)CC(=O)N4CCC3)cc1OC,2,-11,4011,-18,-1,nt,nt,nt
COc1ccc(S(=O)(=O)N2CCC(C(=O)NCC3CC3)CC2)cc1,4,4,3057,5,-2,nt,nt,nt
c1ccc(COc2ncnc3c2ncn3CCCNCc2cccs2)cc1,6,0,2954,-2,0,nt,nt,nt
Cn1c(/C(C#N)=C(\O)c2ccc(Br)s2)nc2ccccc21,11,0,5363,2,2,nt,nt,nt
SMILES,MazF activator,Anthrax LF inh2,Bead autofluor,BoNT-F LC inh,BoNT-A LC inh2,BoNTA LC inh 1,BoNT-F LC CP1,LF protease CP1
CN(C)CCNC(=O)C1(C)Cc2c(-c3cccc(C(F)(F)F)c3)ccnc2O1 (stereo not drawn),nt,0,3763,1,0,nt,nt,nt
O=C(Nc1c(Cl)cc2c(c1Cl)Cc1cc([N+](=O)[O-])ccc1-2)C(Cl)Cl,0,7,3629,1,1,nt,nt,nt
Cc1cc2c(SCC(=O)Nc3cccc(O)c3)ncnc2s1,-11,-6,3151,-11,0,nt,nt,nt
CC(C)(C)[C@H]1COC(=O)CCC/C=C/C[C@H](CC(=O)NCCO)C(=O)N1,9,1,4053,0,0,nt,nt,nt
COc1ccc2c(n1)Sc1nc3ccccc3nc1N2,-234,5,4878,1,30*,9,-5,2
COC(=O)c1sccc1NC(=O)c1ccco1,5,-3,4135,36*,0,-2,-3,-3
Cc1ccc(N2C(=O)C3C4C=CC(C4)C3C2=O)cc1 (stereo not drawn),5,-2,2848,-4,1,nt,nt,nt
COC(=O)[C@@]1(Cc2ccc(F)cc2)[C@H]2c3cc(C(=O)N(C)C)n(CCc4c[nH]c5ccc(O)cc45)c3C[C@H]2CN1C(=O)c1ccccc1,nt,1,6094,-23,-1,nt,nt,nt
O=C1CC2(CCCC2)C(=O)N1CN1CCN(S(=O)(=O)c2cc(F)ccc2F)CC1,1,1,3345,-16,0,nt,nt,nt
COc1ccccc1C(=O)N1CCN(C(=O)[C@H]2O[C@@H](n3ccc(=O)[nH]c3=O)[C@H](O)[C@@H]2O)CC1,nt,-8,5752,5,1,nt,nt,nt
CCC[C@H]1CN(c2ccc(Br)cc2)C(=O)[C@@H]1CC(=O)NC,9,1,3081,-2,0,nt,nt,nt
COc1ccc(CCNC(=O)c2ccc3c(c2)OCO3)cc1,10,3,5785,2,64*,1,-2,2
Cc1ccccc1Cn1cc(NC(=O)c2cc3nc(-c4ccco4)cc(C(F)(F)F)n3n2)cn1,-6,-2,2908,12,0,1,0,-3
COCCCNC(=O)C(Cc1ccccc1)NS(=O)(=O)c1ccc2c(c1)c(=O)n(C)c(=O)n2C (stereo not drawn),10,-4,7854,52*,6,0,-6,-3
O=c1c2cc(C(F)(F)F)ccc2sn1-c1ccccc1,-10,2,3507,0,5,nt,nt,nt
COc1ccc(NC(=O)c2cc(-c3cc(F)ccc3OCC3CCCO3)n[nH]2)cc1OC (stereo not drawn),nt,0,2848,-4,0,nt,nt,nt
COc1ccc(CC2(CO)CCN(S(=O)(=O)c3sccc3C)CC2)cc1,-1,-6,4205,38*,6,1,-7,1
Cc1c(NC(=O)c2cc(-n3cnnc3)ccc2Cl)cccc1-c1nc2ccccc2o1,19,-6,2147,-19,0,nt,nt,nt
O=c1c2ccccc2sn1-c1ccccc1F,-18,-2,3835,-2,24,nt,nt,nt
Cc1nnc(SCC(=O)N2CCN(Cc3ccccc3)CC2)s1,-5,2,10928,-2,-1,nt,nt,nt
